MITF act: MITF TRPM1 promoter activation in melanoma cells | SK-MEL-5 TRPM1-promoter luciferase, 24 h; % of positive control, neutral wells = 0 | activation, % at 12.5 µM | 300,000 compounds, 0.75% hits | AID 588334;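 active = mean activation of at least 80% with every replicate also reaching 80%; inconclusive = mean reaches 80% but some replicate falls short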;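 note: 0% = neutral control wells and 100% = parthenolide positive control wells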
Vif imaging: inhibitors of HIV Vif | 340,000 compounds, 0.35% hits | inhibition, % at 7.49 µM | AID 602346 | HEK293T cells, Vif self-association by quenched fluorescence, imaging, 24 h; in the data active = inhibition above about 50%, passing the limit was not always enough; inconclusive = no clear call, values can overlap the other calls; inactive = below about 31%
Wnt act: activators of Wnt/beta-catenin signaling. Wnt/beta-catenin reporter cell assay, activator, plate reader. activation, % at 9.35 µM. 300,000 compounds, 1.2% hits; in the data active = activation above about 30%, passing the limit was not always enough; inconclusive = no clear call, values can overlap the other calls;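 note: 0% = neutral control wells and 100% = positive control wells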
Glyco luc inh: blocks N-linked glycosylation in D54 reporter cells | D54 ERlucT glycosylation luciferase reporter, 24 h; percent of 100 nM tunicamycin response | reporter increase, % at 12.5 µM | 360,000 compounds, 0.23% hits | AID 588692;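 active = mean luciferase reporter signal, scaled so untreated is 0 and the glycosylation-blocking control 100, at or above a set limit in every replicate; inconclusive = mean reaches the limit but not every replicate does; inactive = mean below the limit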;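 note: luciferase carries N-glycosylation sites so blocking glycosylation raises the light; 0% = median of neutral control wells and 100% = median of 100 nM tunicamycin wells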
PvdQ inh: P. aeruginosa PvdQ acylase inhibition | purified PvdQ acylase, fluorescence plate reader | 340,000 compounds, 0.063% hits | AID 488965 | inhibition, % at 10 µM; in the data active = inhibition above about 30%, passing the limit was not always enough; inconclusive = no clear call, values can overlap the other calls;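 note: 0% = vehicle neutral wells and 100% = reference inhibitor wells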
esBAF inh: blocks esBAF chromatin remodeling in mouse ES cells; Bmi1-luciferase knock-in reporter, 24 h; 100% = twice the neutral-well signal; reporter increase, % at 12.5 µM; 350,000 compounds, 2% hits; AID 602393; in the data active = activation above about 40%; inconclusive = no clear call, values can overlap the other calls;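 note: 0% = median of the plate's neutral control wells and 100% = double that signal; a rise in the Bmi1 reporter signal indicates esBAF inhibition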
The depositor's hits bear a star; ? = inconclusive; · = not tested or not shown. Shown are actives, neighbours in structure and some others; about 2.9% of the full set was active somewhere.

SMILES	MITF act	Vif imaging	Wnt act	Glyco luc inh	PvdQ inh	esBAF inh
O=C1C(C=NCc2ccccn2)=C(O)c2ccccc21	50	-3	-2	-2	1	73*
COc1cc(/C=C/C(=O)OCC(=O)N(C)Cc2ccccc2)cc(OC)c1OC	-3	8	3	4	5	-1
O=C(Nc1ccc2c(c1)OCO2)c1ccc2nc[nH]c2c1	77	5	·	3	-15	49*
CC(Oc1ccccc1F)C(=O)NNC(=O)CCS(=O)(=O)c1ccccc1Cl (stereo not given)	8	-14	-1	1	-17	1
Cc1ccc(NC(=O)c2snc3ccc(Cl)cc23)cc1C	45	1	48*	-3	-9	·
Cc1ccc(SCc2cn3cccnc3n2)cc1	62	1	·	-2	-13	46*
COc1ccc([C@H]2Cc3cccc(O)c3C(=O)O2)cc1O	41	-3	16	0	-9	55*
COc1cccc(S(=O)(=O)N[C@@H]2CC[C@H](CCn3cc(-c4ccccc4OC)nn3)O[C@H]2CO)c1	·	·	·	·	·	1
Cc1cccc(Sc2c([N+](=O)[O-])ncn2C)c1	·	5	·	20	7	1
O=C(Nc1ccc2c(c1)ncn2C1CCCCC1)c1ccco1	·	4	45*	0	-14	?
Cc1noc(C)c1NC(=O)N(C)C[C@@H]1OCCCC[C@@H](C)Oc2ccc(NS(=O)(=O)c3ccc(F)cc3)cc2C(=O)N([C@H](C)CO)C[C@H]1C	·	·	·	·	·	1
Cc1cccc(-c2nc3ccccc3c(=O)[nH]2)c1	97*	0	26	0	-6	8
CN(C)C(=O)c1cccc(-c2ccc3c(c2)[C@@H]2[C@@H](CCN2C(=O)c2ccccc2F)[C@@H](CO)N3)c1	·	·	·	·	·	5
Cc1ccc2c(c1)C1CN(C)CCC1N2S(=O)(=O)c1ccc(C#N)cc1 (stereo not given)	·	55*	1	0	-2	9
Cc1cccn2c(=O)c3cc(C(=O)NCCc4ccccc4)c(=N)n(Cc4ccco4)c3nc12	10	-4	-1	6	-10	-3
COc1cc(CNc2ccc(O)cc2)cc(Br)c1OCc1ccccc1	5	-7	10	57*	-9	·
COc1ccc(-c2cc(=O)c3ccccc3o2)cc1	70	1	-2	-4	-16	63*
C[C@H]1CCCCO[C@H](CN(C)C(=O)Nc2cccc3ccccc23)[C@@H](C)CN([C@@H](C)CO)C(=O)c2cc(NC(=O)NC3CCCCC3)ccc2O1	·	·	·	·	·	5
O=C(NC(=S)Nc1ccccc1)C1CCCCC1	50	8	6	2	-9	41*
CCC(=O)N(CC)c1nc(-c2ccc(OC)cc2)cs1	72	-3	26	-2	-5	72*
CCOC(=O)CC(=O)CSc1nc2ccc(C)cc2cc1C#N	74	83*	22	-7	-1	34
O=C(Nc1ccc2c(c1)OCO2)C1CC1	48	-19	12	3	-6	36
CC1CCN(S(=O)(=O)c2ccc(NC(=O)Cn3nnc(-c4ccccc4)n3)cc2)CC1	-8	-3	-15	47*	-6	-4
O=C(Cc1ccccc1[N+](=O)[O-])NCc1ccc(Cl)cc1Cl	94*	3	17	-5	-4	·
COc1ccc(S(=O)(=O)N(C)C[C@@H]2OCCCC[C@@H](C)Oc3ccc(NS(=O)(=O)c4cccs4)cc3C(=O)N([C@@H](C)CO)C[C@H]2C)cc1	·	·	·	·	·	5
SMILES	MITF act	Vif imaging	Wnt act	Glyco luc inh	PvdQ inh	esBAF inh
Cc1ccc2oc(C(=O)N(C)Cc3ccon3)c(C)c2c1	112*	-3	44*	-3	4	52*
Cc1ccccc1OCc1nc2c3cnn(C)c3ncn2n1	·	-2	22	2	-13	66*
CN(C)S(=O)(=O)N1CCN(S(=O)(=O)N2CCOCC2)CC1	0	-3	0	0	-14	·
O=C(NCCC1CCCC1)c1cccs1	·	-1	3	-3	-8	50*
COc1ccc2nc(NC(=O)c3ccc(F)cc3)sc2c1	68	-6	23	-5	0	55*
COc1cc(OC)cc(C(=O)NC(=S)Nc2ccc3c4c(cccc24)CC3)c1	9	·	·	0	-20	·
O=C(CN1C(=O)NC2(CCCCC2)C1=O)Nc1ccc2c(c1)OCCCO2	130*	28	44*	0	-4	?
COc1ccc(NC(=O)N(C)C[C@@H]2Oc3c(NC(=O)Nc4ccc5c(c4)OCO5)cccc3C(=O)N([C@H](C)CO)C[C@@H]2C)cc1	·	·	·	·	·	4
COc1cc(N)ccc1NC(=O)c1cc2ccccc2o1	·	-6	24	-6	7	8
CS(=O)(=O)Nc1ccc2c(c1)[C@@H]1C[C@H](CC(=O)NCc3ccc(Oc4ccccc4)cc3)O[C@@H](CO)[C@@H]1O2	·	·	·	·	·	-30
O=C(Nc1ccc(Cl)cc1)c1csc([C@@H]2C[C@H](O)[C@@H](CO)O2)n1	·	-6	6	-1	·	14
CC(=O)c1ccc(-c2nnc(CCC(=O)N3CCCC(C(=O)CC(C)C)C3)o2)s1 (stereo not given)	73	-5	-1	-1	-8	83*
O=C(CCC(=O)Nc1ccccc1)N/N=C/c1ccco1	4	·	1	4	-3	4
CCOc1ccc(NC(N)=O)cc1	-4	65*	5	0	1	11
Cc1nnc(SCC(=O)Nc2ccccc2)c2ccccc12	37	10	-14	-4	-12	69*
Cc1nn(-c2ccccc2)c(N)c1N=Nc1ccc(Cl)cc1	23	4	-3	3	-11	80*
C=CCc1cccc(/C=N/NC(=O)c2ccccc2Br)c1O	-1	3	0	-7	-7	·
Cc1ccc(C)c(NC(=O)c2cc3ccccn3n2)c1	45	-4	50*	-2	6	33
CC(=O)N[C@@H]1CC[C@H](CCNC(=O)Nc2ccc(C(F)(F)F)cc2)O[C@@H]1CO	·	·	·	·	·	2
Cc1ccc(/C=C/C(=O)NCc2cccs2)cc1	45	0	·	2	3	46*
Cc1ccc(S(=O)(=O)NC2=C(N3CCN(Cc4ccccc4)CC3)C(=O)c3ccccc3C2=O)cc1	-39	-6	·	65*	0	·
COc1ccc(-c2csc(NC(=O)CC(C)C)n2)cc1	64	1	53*	-3	8	·
COc1ccccc1C#Cc1ccc2c(c1)O[C@H](CN(C)C(C)=O)[C@@H](C)CN([C@H](C)CO)S2(=O)=O	·	·	·	·	·	-1
O=c1[nH]c2ccccc2nc1-c1cccs1	·	-7	43*	4	6	68*
N#Cc1cc2c(nc1SCc1ccccc1)CCC2	·	-3	·	-3	7	·
COC(=O)CCS(=O)(=O)c1nc(-c2ccccc2)cc(C(F)(F)F)n1	-93	13	·	-14	-5	·
Fc1cccc(-c2nnn3c2nc(Cl)c2ccccc23)c1	-11	-2	40*	-7	-3	?
CC(C)(C)c1ccc(/C=C/C(=O)N2CCCCC2)cc1	101*	5	33*	-4	12	47*

High-throughput results as filed in PubChem BioAssay.
